Compound activity: PubChem, several laboratories
BioA inh: inhibitors of Mycobacterium tuberculosis BioA enzyme; purified M. tuberculosis BioA enzyme, plate reader; actives 0.096% (n = 360,000); inhibition, % at 9.99 µM; in the data active = inhibition above about 40%; inconclusive = no clear call, values can overlap the other calls
CCHF vOTU inh-1: CCHFV vOTU protease inhibition. Pep-AMC fluorescence. inhibition, % at 11.5 µM. actives 0.55% (n = 370,000); note: 0% = vehicle wells with enzyme and 100% = no enzyme wells
BJeLR viability: kills HRASV12-expressing BJeLR cells. AID 1554. BJeLR (HRASV12) viability, CellTiter-Glo ATP luminescence, 48 h. inhibition, % (no concentration beside the values). actives 0.17% (n = 300,000); in the data active = inhibition above about 50%; inconclusive = no clear call, values can overlap the other calls
Mtb bLac sens: beta-lactam sensitization of Mtb H37Rv; actives 0.27% (n = 330,000); inhibition, % at 25 µM; AID 434955; M. tuberculosis H37Rv growth with meropenem, percent inhibition; call rule not given here;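 note: growth measured after seven days incubation then overnight dye step; 0% = bacteria only wells and 100% = bacteria with antibiotic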
Y pestis TopoI: inhibitors of Yersinia pestis topoisomerase I; Y. pestis Topo-I cleavage product accumulation, plate reader; activity, % at 10 µM; actives 0.064% (n = 360,000); in the data active = activity above about 50%, passing the limit was not always enough; inconclusive = no clear call, values can overlap the other calls
RecA splice inh: inhibitors of M. tuberculosis RecA intein splicing; P9WHJ3; cell-free RecA intein splicing, fluorescence; inhibition, % (concentration not given with the values); actives 0.75% (n = 290,000); AID 2221; in the data active = inhibition above about 30%; inconclusive = no clear call, values can overlap the other calls;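 note: 0% = vehicle wells and 100% = reference inhibitor control wells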
Target sequence (P9WHJ3 whole entry, looked up, canonical isoform): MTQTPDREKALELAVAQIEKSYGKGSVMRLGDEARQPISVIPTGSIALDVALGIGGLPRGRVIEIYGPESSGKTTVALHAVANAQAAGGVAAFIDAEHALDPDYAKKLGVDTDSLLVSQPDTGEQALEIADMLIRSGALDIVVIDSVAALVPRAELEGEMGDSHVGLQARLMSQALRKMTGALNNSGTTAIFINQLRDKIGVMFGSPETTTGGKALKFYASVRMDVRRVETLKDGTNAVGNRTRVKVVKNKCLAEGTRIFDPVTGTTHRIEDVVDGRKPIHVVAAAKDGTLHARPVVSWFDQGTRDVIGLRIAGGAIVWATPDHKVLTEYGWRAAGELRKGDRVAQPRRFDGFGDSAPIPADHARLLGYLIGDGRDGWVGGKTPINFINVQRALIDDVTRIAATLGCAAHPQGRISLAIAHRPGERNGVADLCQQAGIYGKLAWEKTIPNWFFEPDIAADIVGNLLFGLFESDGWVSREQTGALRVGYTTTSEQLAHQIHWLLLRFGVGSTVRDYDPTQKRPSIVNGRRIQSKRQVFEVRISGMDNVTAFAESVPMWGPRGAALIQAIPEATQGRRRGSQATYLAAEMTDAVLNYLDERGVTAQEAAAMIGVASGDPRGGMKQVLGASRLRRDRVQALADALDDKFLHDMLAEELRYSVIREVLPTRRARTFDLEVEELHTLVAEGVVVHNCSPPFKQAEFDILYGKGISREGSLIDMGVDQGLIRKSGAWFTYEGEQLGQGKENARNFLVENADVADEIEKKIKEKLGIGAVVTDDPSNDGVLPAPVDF
CCHF vOTU inh-2: confirmation of CCHF virus vOTU protease inhibitors; shares compounds with CCHF vOTU inh-1; Recombinant CCHFV vOTU, Pep-AMC fluorescence; inhibition, % at 11.5 µM; actives 17% (n = 1,900)
An asterisk follows results filed as active; ? = inconclusive; . = not tested or not shown. A selection: hits, their analogues and other compounds. The true share with any hit is near 1.1%. Cut-off read from the data, not from the text of the source, unless noted: active = inhibition above about 30%; inactive = the rest.

SMILES	BioA inh	CCHF vOTU inh-1	BJeLR viability	Mtb bLac sens	Y pestis TopoI	RecA splice inh	CCHF vOTU inh-2
CO[C@@H]1CN(C)C(=O)c2cc(NC(=O)Nc3ccccc3)ccc2OC[C@@H](C)N(C(=O)Nc2c(C)noc2C)C[C@@H]1C	-1	.	.	.	.	.	.
Cc1nnc(N/N=C/c2ccc(Br)cc2)n1N	-2	94*	-5	96	0	-10	-13
Cc1cccc(N2C(=O)CC(N3CCOCC3)C2=O)c1 (stereo unspecified)	0	1	1	0	3	-3	.
CCC(C)n1c(NC(=O)c2ccccc2)c(C#N)c2nc3ccccc3nc21 (stereo unspecified)	-1	94*	-7	96	7	-47	68*
Cc1ccccc1S(=O)(=O)N1C[C@@H](O)COC[C@@H]2O[C@H](CC(=O)NCCc3ccccc3)CC[C@H]21	1	.	.	.	.	.	.
CC1C=CCC2C(=O)N(c3ccc(OC(=O)c4ccco4)cc3)C(=O)C12 (stereo unspecified)	0	-11	-3	-1	4	7	.
Oc1ccccc1OCc1nc2ccccc2s1	1	-4	2	-4	2	-2	.
Cc1[nH]c2ccc(F)cc2c(=O)c1SC(F)(F)C(F)F	5	30*	0	-4	-7	-2	-19
Cc1ccc([C@H]2C(C(=O)O)=CC[C@@H](c3ccc(C(C)C)cc3)N2S(=O)(=O)c2ccc(C)cc2)cc1	7	38*	.	0	27	.	19
COc1cc(NS(=O)(=O)c2ccc(Nc3nc(-c4ccccc4)cs3)cc2)nc(OC)n1	.	36*	0	5	-3	25	15
O=C(NC1CCCCC1c1ccccc1)c1ccccc1 (stereo unspecified)	.	-15	.	.	4	.	.
COc1ccc(/C=N/Nc2nnc(C)n2N)cc1OC(C)=O	0	93*	-2	7	-9	7	-14
COc1ccc(NC(=O)Nc2cccc3c2O[C@@H](CN(C)C(=O)Nc2ccc4c(c2)OCO4)[C@@H](C)CN([C@H](C)CO)C3=O)cc1	-1	.	.	.	.	.	.
C/C=C/c1ccc2c(c1)O[C@@H](CN(C)C(=O)Nc1cccc(F)c1)[C@H](C)CN([C@@H](C)CO)S2(=O)=O	9	.	.	.	.	.	.
COc1ccccc1NCC(=O)c1ccc(C)c(C)c1	-1	0	-8	-2	-3	5	.
Cc1ccc(S(=O)(=O)N(C)C[C@@H]2OCCCC[C@H](C)Oc3ccc(NC(=O)Nc4ccc5c(c4)OCO5)cc3C(=O)N([C@@H](C)CO)C[C@H]2C)cc1	-5	.	.	.	.	.	.
CCc1ccc(/C=c2\s/c(=C\C(=O)C(C)(C)C)[nH]c2=O)cc1	-2	36*	7	100	4	13	8
COc1ccc([C@H]2CC(=O)C=C(/C=C/c3ccccc3)C2)cc1OC	3	30*	.	91	26	.	8
C[C@H](CO)N1C[C@H](C)[C@H](CN(C)S(=O)(=O)c2ccc(Cl)cc2)OCCCC[C@H](C)Oc2ccc(NC(=O)c3ccccc3)cc2C1=O	0	.	.	.	.	.	.
CC1(C)CC2CC(C)(CN2C(=O)COC(=O)c2ccccc2C(F)(F)F)C1 (stereo unspecified)	1	33*	.	-6	22	.	16
CO[C@H]1CN(C)C(=O)c2cc(NS(=O)(=O)c3ccccc3)ccc2OC[C@@H](C)N(Cc2ccccn2)C[C@H]1C	0	.	.	.	.	.	.
C[C@@H]1CN([C@H](C)CO)C(=O)c2cc(-c3ccccc3)cnc2O[C@H]1CN(C)C(=O)C1CCCCC1	8	.	.	.	.	.	.
COc1ccc2c(c1)NP(=S)(c1ccccc1)N2C (stereo unspecified)	-7	38*	.	.	0	.	-18
CC(C)(C)OC(=O)[C@H](Cc1ccccc1)NC(=O)c1[nH]cnc1C(=O)Nc1ccc(Cl)cc1	-1	31*	5	2	15	3	8
O=c1c(C=NCc2cccnc2)c(C(F)(F)F)[nH]n1-c1nc2ccccc2s1	.	30*	5	1	-1	1	-5
SMILES	BioA inh	CCHF vOTU inh-1	BJeLR viability	Mtb bLac sens	Y pestis TopoI	RecA splice inh	CCHF vOTU inh-2
O=C(C[C@@H]1CC[C@H]2[C@@H](COC[C@@H](O)CN2C(=O)C2CC2)O1)NCc1ccccc1Cl	0	.	.	.	.	.	.
Cc1cc(C)c[n+](C2=C([O-])c3ccccc3C(=O)/C2=N\S(=O)(=O)c2cccs2)c1	.	8	0	1	-11	2	.
COc1ccc(S(N)(=O)=O)cc1C(=O)OCC(=O)N1CCCC(C)C1 (stereo unspecified)	4	30*	.	-5	-3	.	-17
O=c1[nH]c2ccccc2nc1-c1nnnn1C1CCCC1	.	-21	.	.	.	.	.
COc1ccc(-c2csc(C)n2)cc1	-1	0	-12	-1	8	0	.
O=C(O)C1=CCC(c2ccc(Cl)c(Cl)c2)N(S(=O)(=O)c2ccc(F)cc2)C1c1cccc(F)c1 (stereo unspecified)	.	37*	.	.	.	.	-10
CC(C)CC#Cc1ccc([C@@H]2[C@H](CO)N3CCCCN(C(=O)c4ccc5c(c4)OCO5)C[C@@H]23)cc1	-2	.	.	.	.	.	.
CC1(Cc2ccccc2OC(F)(F)F)C(=O)Nc2ccc(OC(F)(F)F)cc21 (stereo unspecified)	17	33*	.	.	28	.	10
CNC(=O)C[C@H]1CC[C@H]2[C@@H](COc3ccc(NC(=O)Nc4c(C)noc4C)cc3C(=O)N2C)O1	0	.	.	.	.	.	.
COc1ccc(NS(=O)(=O)c2ccc(O)c(NC(=O)c3ccc(S(=O)(=O)N4CCCC4)cc3)c2)cc1	0	34*	-3	-10	-5	.	-6
C[C@H](CO)N1C[C@H](C)[C@@H](CN(C)Cc2ccc(-c3ccccc3)cc2)Oc2ccc(NC(=O)Cc3ccccc3)cc2C1=O	-1	.	.	.	.	.	.
C[C@@H]1CN(C(=O)OC(C)(C)C)CCN1c1ccc(N2CC[C@H](O)C2)c(C#N)c1	.	48*	.	.	.	.	-16
